Over roughly 33,000 sequences, “E-score (-0.5 to 0.5)” has its median near -0.012; the highest 2% begin near 0.27. This is one part of a sample in which the highest values are shown more often than they occur.
target: T1, Vhr1 (UniProt P40522); assay: PBM E-score (8-mer binding enrichment) (E-score (-0.5 to 0.5)); higher = stronger / more preferred TF binding; settings: protein concentration: 200 nM; construct: GST-full length
T1 sequence: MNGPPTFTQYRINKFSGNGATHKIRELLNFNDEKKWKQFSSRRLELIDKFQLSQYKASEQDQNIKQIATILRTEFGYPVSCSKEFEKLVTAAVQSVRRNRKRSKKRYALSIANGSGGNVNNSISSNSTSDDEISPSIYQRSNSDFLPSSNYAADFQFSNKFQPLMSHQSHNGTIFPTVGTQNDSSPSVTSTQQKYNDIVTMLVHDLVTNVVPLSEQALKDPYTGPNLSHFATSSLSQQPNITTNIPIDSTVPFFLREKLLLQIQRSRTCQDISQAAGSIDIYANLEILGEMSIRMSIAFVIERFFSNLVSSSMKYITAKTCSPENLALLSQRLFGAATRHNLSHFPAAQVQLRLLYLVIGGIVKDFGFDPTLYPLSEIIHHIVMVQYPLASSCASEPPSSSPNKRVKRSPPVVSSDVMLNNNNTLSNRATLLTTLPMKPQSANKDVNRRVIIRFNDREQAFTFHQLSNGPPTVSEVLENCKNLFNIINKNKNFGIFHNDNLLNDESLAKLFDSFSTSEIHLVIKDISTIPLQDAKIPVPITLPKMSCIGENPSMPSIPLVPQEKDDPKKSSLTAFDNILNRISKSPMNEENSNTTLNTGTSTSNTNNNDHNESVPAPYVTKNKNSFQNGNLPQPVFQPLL
Procedure, shortened: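 Yeast transcription factors carrying a GST tag, as full-length proteins or DNA-binding domains, were produced by PURExpress in vitro transcription/translation. About 100-200 nM protein was applied to universal all-10-mer Agilent arrays, double-stranded by primer extension on fresh or once-stripped slides. Bound protein was detected with fluorescent anti-GST, and scans were normalised with masliner. The Universal PBM Analysis Suite gave each ungapped eight-base word, pooled with its reverse complement, an E-score, a modified Wilcoxon-Mann-Whitney statistic.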

Sequence | PBM E-score
AATCATGT | 0.389
GTCACCCA | 0.311
ACCCACTG | 0.22
ACTACTAC | 0.232
AGTTACTC | 0.0219
CCCGTCGG | 0.065
GACTACTC | 0.31
ATCCAATA | 0.135
ATCCATCA | 0.289
CTGACTTC | 0.195
CGCGCGCA | 0.259
ACGTATCC | -0.194
ATGTGTCA | 0.143
AGGTGGAA | 0.0199
GAACGATA | -0.0543
AAGTCAAT | 0.0223
GCTGAATA | 0.00091
GCGGGGGA | -0.0987
TCCGACAA | -0.0624
AGTCGACG | 0.278
CATTGGCG | 0.00375
AAAGTCAC | 0.246
GGTGTCCA | -0.0191
CGGATCCA | 0.298
TGATTCAA | 0.326

Sequence | PBM E-score
CACGAGTG | -0.0364
GAAGATAC | 0.00993
AGACATGG | 0.192
AAGTCACG | 0.336
CTAGCAAA | 0.00326
ATCATGGG | 0.272
CGTGAAAC | -0.243
AGGATGGC | 0.124
CCCGATGA | 0.273
GTTCAAAC | -0.0829
CCCACCCC | 0.389
CCAGTCGA | 0.0785
GCACCGCA | 0.0151
AGGTGACG | -0.0476
ACATCCCG | 0.231
CGTGACTC | 0.472
CCCATGGA | 0.0783
AGGGAGTC | 0.343
CCCGCCAC | 0.321
AAGAGGAT | -0.0743
ATACCCAC | 0.176
CGCGACTA | 0.391
AGACTGTG | -0.0209
CGCGAATC | 0.193
CCTGAGTC | 0.461

Sequence | PBM E-score
GATAATGC | 0.114
CGGTCACC | 0.0171
ATGCTTTG | 0.0636
CCCAACAG | -0.0293
GATTCGCC | 0.105
CATTCCGA | 0.0348
CGGAGATC | -0.0653
CCCTGCAC | -0.0585
AGGCACAT | 0.0884
CCCAATAG | -0.0738
CTGAATCA | 0.402
CACTACAC | 0.163
AGTCTGAC | 0.148
CCTTCTGA | -0.149
AAATCATG | 0.29
AGTAATCG | 0.141
ACCGACTA | -0.0288
ACCTGACT | 0.374
CACGACTA | 0.209
GTGGGTAA | 0.138
ACTCCCTC | 0.0377
CCCAACTC | 0.134
AAGAGTCA | 0.422
GGTCTTTA | -0.0868
AAGTGTGA | 0.0182

Sequence | PBM E-score
CCTCATCC | -0.182
AGGAGGGA | -0.101
GTCTGTAA | -0.0248
ATGCCCTC | -0.0196
GATTTTGA | 0.0345
TGCGCGCA | 0.29
ATCCATAC | 0.0581
ACCACCCA | 0.192
AGTCGCGG | 0.351
AATCACTG | 0.374
ACTCCGAG | 0.357
GTACCTAA | -0.0816
GCTCACCC | 0.265
ACAGGGAC | -0.138
CAGTCATC | 0.419
AGGTCGTA | 0.107
GACATGAC | 0.202
GACCAGAC | -0.141
CCAGCATA | 0.0195
ATGACTTC | 0.341
CCTCAGTA | -0.106
AACCGCGT | 0.0481
AGTCATTG | 0.389
ATTGAGTA | 0.308
CAACATGG | 0.0395

Sequence | PBM E-score
CGACTACA | 0.272
CGTCGGCC | -0.143
CTATTGGA | -0.0419
AACCAATT | 0.0547
GAGAAAGA | -0.167
GAGTCGGA | 0.416
GCGAATCC | 0.0147
GAGTGTAA | 0.0325
CACCCTCC | 0.276
CACCCGTC | 0.0428
CTTGAGGC | -0.174
GCCTGCGA | -0.00738
ATACTCAC | 0.17
ACGGACTC | -0.0189
AGGACTCG | 0.167
GATCACGC | 0.193
ATTGAGTC | 0.387
TACCGCGA | 0.107
ACTGAGTA | 0.263
CTGAATCC | 0.224
GGCTCTAA | -0.0817
AACCATGA | 0.351
GGGACACC | -0.0207
AACCCACT | 0.246
ATTCACGG | 0.0271

Sequence | PBM E-score
CCTCTGCC | -0.286
CAATCAAA | -0.008
GTCTTCAC | -0.058
TCGAGCCA | -0.0584
CGGAACCG | 0.0495
CATACTGA | 0.123
ACACACCA | 0.282
AACTCGCC | 0.00825
AATGTCTC | 0.137
CGTGACGA | 0.00499
AGGGCTCC | -0.358
AGTCGCCG | 0.246
CTGGAATC | 0.104
AATCACGA | 0.159
ATGGGTGG | 0.242
CTCGACTA | 0.163
CAAGATAA | 0.0275
GGCTGGTA | 0.0349
GCTTTATA | -0.261
AAGGGTGC | -0.0494
CCCGTGAA | -0.0611
ATGACTGG | 0.298
AAAGTCAT | 0.256
AATTGGCT | -0.0912
ACGGAGTG | 0.00137

Sequence | PBM E-score
AGTCGACT | 0.33
AATAGTCA | 0.344
GCATAACA | -0.116
AGACTCCC | -0.00382
ACTATGAG | 0.181
CTTTCAAC | -0.128
AATGACTG | 0.271
ATTGAGAC | 0.18
CTCCCCGA | -0.116
GCGCCAAC | -0.0311
ACTGATTG | -0.00926
ACGCTAGC | -0.322
GAGACTGA | 0.0631
AAGTCGTA | -0.0973
CAGTCAGC | 0.232
CACTCAGA | 0.12
GGTCATCA | 0.136
CCATAGTC | 0.225
CCGAGTCC | 0.144
GCCTTATA | -0.0741
GATGACTA | 0.447
CAAGACGA | -0.109
AGAAGATG | -0.183
AACGCTAC | -0.205

Reference: the supplement of paper PMC3334620
